Measurements: PubChem BioAssay AID720489 (Milwaukee Institute for Drug Discovery, 2013)
This is one part of the list. Values without a mark were called inactive. Active and inactive are the calls of the source.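 The calls were made as follows: active = fluorescence interference ratio at or below 0.8 quencher or at or above a set limitenhancer; inactive = the rest.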

test: Cy5-DNA-NS3h complex fluorescence interference, confirmation, artefact control for HCV NS3 helicase inhibitor project, biochemical, ChemBridge library (AID 720489); conditions: Cy5-dT15 DNA/NS3h fluorescence interference counterscreen; at 100 µM;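 also: ratio of compound fluorescence to mean of negative controls so 1 means no interference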

| SMILES | fluorescence interference ratio |
| --- | --- |
| O=C1NC(=O)C(=Cc2cc([N+](=O)[O-])cc(Br)c2O)C(=O)N1 | 0.747 (active) |
| N#Cc1c(N)nc2sc(C(=O)Nc3ccccc3)c(N)c2c1-c1ccco1 | 0.783 (active) |
| O=c1c2c(nc3cc(-c4cccc(F)c4)[nH]n13)CCS2 | 0.718 (active) |
| Cc1ccc(C(=O)C[n+]2cc(-c3ccccc3)n3c2CCCCC3)cc1 | 1.02 |
| CC(C)(C)N1C(=O)NC(=O)C(=Cc2cccs2)C1=O | 0.788 (active) |
| C=CCN1C(=O)/C(=C\c2cc(OC)c(O)c([N+](=O)[O-])c2)C(=O)NC1=S | 0.746 (active) |
| CCN(CC)c1ccc(NC(=O)/C(=C\c2ccccc2)NC(C)=O)cc1 | 1.09 |
| COc1cc(/C(O)=C(\C#N)c2nc3ccccc3n2C)cc(OC)c1OC | 0.722 (active) |
| O=C(NC(=S)Nc1ccc(-c2nc3cc(Cl)ccc3o2)cc1)c1ccco1 | 1.01 |
| CCOc1ccc(C=C2C(=O)NC(=O)NC2=O)cc1Cl | 0.902 |
| COc1ccc(N2C(=O)C=CC2=O)c([N+](=O)[O-])c1 | 0.746 (active) |
| Cc1ccc(C(=O)NCCNc2ccc([N+](=O)[O-])cc2)cc1 | 0.955 |
| COc1cc(C=C2C(=O)NC(=O)NC2=O)ccc1OCCOc1ccc([N+](=O)[O-])cc1 | 0.667 (active) |
| COc1ccc(C(=O)Oc2ccc3oc(=O)cc(C)c3c2)cc1OC | 0.772 (active) |
| CCN(CC)c1ccc(C=C2C(=O)N(C)C(=O)N(C)C2=O)c(O)c1 | 1 |
